Test results reported in PubChem BioAssay (Tox21).
Records with an inconclusive call do not appear. Active and inactive are the calls of the source. Unless noted, calls follow the shape of the dose curve; as a rule, active = well fitted curve in the direction sought with a large enough effect in the repeat runs; inconclusive = weak or mixed curves; inactive = no such curve, though single readings can be large; an effect the other way counts as inactive or inconclusive.

How the values were obtained:
[1] = qHTS RealTime-Glo MT Cell Viability Assay in HEK293 cells - 24 hour (AID 1224886); also: top concentration of the series differs between compounds; nearly all actives have a fitted effect of over 50% in size
Method in brief: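 Luminescence generated by NanoLuc from substrate produced by living HEK293 cells served as the viability signal. Each value reflects the reading at its stated time point during continuous 40 h compound exposure at 37 C.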

[2] = qHTS RealTime-Glo MT Cell Viability Assay in HEK293 cells - 8 hour (AID 1224887); also: top concentration of the series differs between compounds; nearly all actives have a fitted effect of over 50% in size
Method in brief: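 HEK293 cells mixed with RealTime-Glo reagents (NanoLuc plus cell-permeant prosubstrate) at 600 cells/well, preincubated 5 h at 37 C/5% CO2, then given 23 nL compound in DMSO. Nonlytic luminescence from viable cells was read at 0, 8, 16, 24, 32 and 40 h.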

[3] = A CellTox Green Cytotoxicity Assay to monitor cytotoxicity in HEK293 cells - 16 hour (AID 1224888); also: nearly all actives have a fitted effect of over 35% in size
Method in brief: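 HEK293 cells premixed with CellTox Green dye were seeded at 600 cells/well and left 5 h at 37 C/5% CO2 before pin transfer of 23 nL compound in DMSO. Fluorescence from dye bound to dead-cell DNA was read during 40 h treatment.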

[4] = qHTS RealTime-Glo MT Cell Viability Assay in HepG2 cells - 0 hour (AID 1224889); also: nearly all actives have a fitted effect of over 50% in size
Method in brief: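 Tox21 10K library screened in qHTS format on HepG2 cells carrying RealTime-Glo reagents. Compounds were added after a 5 h preincubation, and the luminescent signal from continuous culture was measured repeatedly during 40 h treatment.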

[5] = A CellTox Green Cytotoxicity Assay to monitor cytotoxicity in HepG2 cells - 8 hour (AID 1224890); also: nearly all actives have a fitted effect of over 45% in size
Method in brief: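 HepG2 cells were seeded together with the CellTox Green dye at 600 cells/well, left 5 h at 37 C/5% CO2, then given compounds in DMSO. Fluorescence from dye bound to dead-cell DNA was read repeatedly over 40 h of treatment at 37 C.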

[6] = qHTS assay to identify small molecule antagonists of the estrogen receptor alpha (ER-alpha) signaling pathway using the BG1 cell line in the presence of 0.1 nM 17-beta-estradiol - cell viability counter screen (AID 1259241); also: nearly all actives have a fitted effect of over 40% in size
Method in brief: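 In this screen, hormone-deprived VM7Luc4E2 cells were seeded at 4,000 per well, dosed with compound and 0.1 nM estradiol final, and incubated 22 hr at 37C and 5% CO2; fluorogenic live-cell protease signal reported viability.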

[7] = qHTS assay to identify small molecule antagonists of the androgen receptor (AR) signaling pathway using the MDA cell line in the presence of 0.5 nM R1881 - cell viability counter screen (AID 1259242); also: nearly all actives have a fitted effect of over 45% in size
Method in brief: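 MDA-kb2 cells (human breast carcinoma, stably carrying MMTV-luciferase reporter) were exposed to compounds with 0.5 nM R1881 (final) for 16 hr at 37C, 0% CO2; viability then read as live-cell protease fluorescence (CellTiter-Fluor, 30 min) in the same wells.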

[8] = qHTS assay to identify small molecule phospholipidosis (PLD) inducers (AID 1259344; active = well fitted curve in the direction sought with a large enough effect; an effect the other way counts as inactive or inconclusive)
Method in brief: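 HepG2 cells, 900/well, treated with compound plus LipidTOX Red for 24 h at 37 C; amiodarone positive and DMSO negative controls. Fixed with paraformaldehyde/Hoechst, then high-content imaging scored LipidTOX pit count and integrated intensity per well and per cell.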

[9] = qHTS assay to identify small molecule HDAC inhibitors (AID 1259364); also: top concentration of the series differs between compounds; nearly all actives have a fitted effect of over 45% in size
Method in brief: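 Wild-type HCT-116 cells were plated overnight, exposed to compounds for 2 h at 37 °C, then given HDAC-Glo class I/II luminogenic reagent for 30 min at room temperature before luminescence was read.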

[10] = qHTS assay to identify small molecule HDAC inhibitors - cell viability counter screen (AID 1259365); also: series mostly up to about 92 µM; nearly all actives have a fitted effect of over 50% in size
Method in brief: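 Measured quantity is CellTiter-Glo luminescence from wild-type HCT-116 cells after compound incubation of 2hr at 37C, 5% CO2; reagent developed 30min at room temperature.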

[11] = qHTS assay to identify small molecule agonists of the sonic hedgehog signaling (Shh) pathway - cell viability counter screen (AID 1259366); also: nearly all actives have a fitted effect of over 50% in size
Method in brief: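 In quantitative high-throughput format, 3T3 Gli1-Luc cells were exposed to compounds for 24hr and multiplexed for viability using CellTiter-Fluor, incubated 1hr at 37C before the fluorescence read.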

[12] = qHTS assay to identify small molecule antagonists of the sonic hedgehog signaling (Shh) pathway - cell viability counter screen (AID 1259367); also: nearly all actives have a fitted effect of over 55% in size
Method in brief: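 NIH/3T3-derived Gli1-Luc reporter cells, 2,000/well, plated 4 hr before compound addition, then stimulated with conditioned medium for 24 hr at 37C. Viability measured in the same wells by CellTiter-Fluor fluorescence, reagent added at 23 hr for 1 hr.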

[13] = qHTS assay to identify small molecule agonists of the sonic hedgehog signaling (Shh) pathway (AID 1259368; calls by dose curve; also: series mostly up to about 92 µM; nearly all actives have a fitted effect of over 15% in size)
Method in brief: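 NIH/3T3-derived 3T3Gli1-Luc cells carrying a stably integrated Gli1 response element–firefly luciferase reporter were plated, left 4 hr at 37 C, then given compounds in DMSO for 24 hr. Luminescence was read 30 min after adding luciferase reagent.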

[14] = target: Estrogen receptor beta (Homo sapiens) (UniProt Q92731); assay: qHTS assay to identify small molecule agonists of the estrogen receptor beta (ER-beta) signaling pathway (AID 1259377; active = well fitted activation curve with a large enough effect in the signal ratio in the repeat runs, not every such curve was filed as active; the % refers to the signal ratio)
Estrogen receptor beta (Homo sapiens), sequence (Q92731 whole entry, looked up): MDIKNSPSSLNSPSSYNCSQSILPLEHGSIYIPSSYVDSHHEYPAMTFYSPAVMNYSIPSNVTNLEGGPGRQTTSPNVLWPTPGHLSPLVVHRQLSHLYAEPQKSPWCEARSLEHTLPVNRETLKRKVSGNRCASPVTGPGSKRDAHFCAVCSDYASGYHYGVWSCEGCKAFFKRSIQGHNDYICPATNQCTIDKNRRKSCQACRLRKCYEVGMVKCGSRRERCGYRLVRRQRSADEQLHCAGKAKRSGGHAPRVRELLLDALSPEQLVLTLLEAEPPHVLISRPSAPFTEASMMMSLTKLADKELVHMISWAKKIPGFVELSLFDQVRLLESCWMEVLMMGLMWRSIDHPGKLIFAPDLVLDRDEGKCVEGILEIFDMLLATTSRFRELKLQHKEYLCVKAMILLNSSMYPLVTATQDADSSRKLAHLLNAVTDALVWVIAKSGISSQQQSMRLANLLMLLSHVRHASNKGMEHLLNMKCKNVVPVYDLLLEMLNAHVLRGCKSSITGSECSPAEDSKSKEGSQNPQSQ
Method in brief: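 Reporter cells (HEK293T, ER-beta-UAS-bla) receive compounds or DMSO after a 6 hr pre-incubation. They then incubate 16 hr at 37C/5% CO2, and fluorescence from LiveBLAzer B/G substrate is measured after 2 hours at room temperature.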

[15] = target: Estrogen receptor beta (Homo sapiens) (UniProt Q92731); assay: qHTS assay to identify small molecule antagonists of the estrogen receptor beta (ER-beta) signaling pathway (AID 1259378; active = well fitted inhibition curve with a large enough effect in the signal ratio in the repeat runs, not every such curve was filed as active; the % refers to the signal ratio)
Method in brief: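 ER-beta-UAS-bla HEK293T cells in 2% charcoal-stripped FBS medium treated with compound plus 1nM final 17-beta-estradiol for 16 hr at 37C. Beta-lactamase reporter read by FRET substrate fluorescence after 2 hours at room temperature.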

[16] = qHTS assay to identify small molecule agonists of the androgen receptor (AR) signaling pathway in the presence of an antagonist - cell viability counter screen (AID 1259379); also: series mostly up to about 92 µM; nearly all actives have a fitted effect of over 25% in size
Method in brief: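 MDA-kb2 human breast carcinoma cells (stable MMTV-luciferase, AR/GR responsive) were seeded 3,000 cells/well, pre-incubated 5 hr at 37C without CO2, then given 3.0uM nilutamide and compounds at 15 concentrations for 16 hr. Viability was read by CellTiter-Fluor fluorescence.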

[17] = qHTS assay to identify small molecule agonists of the estrogen receptor beta (ER-beta) signaling pathway - cell viability counter screen (AID 1259380); also: nearly all actives have a fitted effect of over 30% in size
Method in brief: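 ER-beta-UAS-bla HEK293T cells in medium with 2% charcoal-stripped FBS were preincubated 6 hr at 37C, dosed with compound in DMSO for 16 hr, then after the bla read, CellTiter-Glo was added for 30 min at room temperature; luminescence recorded.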

[18] = qHTS assay to identify small molecule antagonists of the sonic hedgehog signaling (Shh) pathway (AID 1259369; calls by dose curve; also: nearly all actives have a fitted effect of over 45% in size)
Method in brief: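 NIH/3T3-derived 3T3Gli1-Luc cells with stably integrated Gli1-Luc reporter were preincubated 4hr at 37 C, then given compounds in DMSO plus Shh conditioned medium and incubated 24hr. Firefly luciferase luminescence read after 30min reagent at room temperature.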
% is scaled to controls: 0 for no effect and ±100 for the full control effect.

CCOC(=O)OCC/C(SC(=O)OCC)=C(\C)N(C=O)Cc1cnc(C)nc1N
inactive: Potency [1] | Potency [2] | Potency [3] | Potency [4] | Potency [5] | Potency [6] | Potency [7] | PLD induction [8] 2.13% [at 1.53 µM] | Potency [9] | outcome [10] | Potency [11] | Potency [12] | outcome [13] | Potency [14] | outcome [15] | Potency [16] | outcome [17]

CC(C)COC(=O)CCCCC(=O)OCC(C)C
inactive: Potency [1] | Potency [2] | Potency [3] | Potency [4] | Potency [5] | Potency [6] | Potency [7] | Potency [9] | outcome [10] | Potency [11] | Potency [12] | outcome [13] | Potency [18] | Potency [16]

CC(=O)OCCCc1ccccc1
inactive: Potency [1] | Potency [2] | Potency [3] | Potency [4] | Potency [5] | Potency [6] | Potency [7] | Potency [9] | outcome [10] | Potency [11] | Potency [12] | outcome [13] | Potency [18] | Potency [14] | outcome [15] | Potency [16] | outcome [17]

CCCCOC(=O)C(=O)OCCCC
inactive: Potency [1] | Potency [2] | Potency [3] | Potency [4] | Potency [5] | Potency [6] | Potency [7] | Potency [9] | outcome [10] | Potency [11] | Potency [12] | outcome [13] | Potency [18] | Potency [16] | outcome [17]

CN=C(NC#N)NCCSCc1csc(N=C(N)N)n1
inactive: Potency [1] | Potency [2] | Potency [3] | Potency [4] | Potency [5] | Potency [6] | Potency [7] | outcome [8] | Potency [9] | outcome [10] | Potency [12] | outcome [13] | Potency [14] | outcome [15] | Potency [16] | outcome [17]

NS(=O)(=O)c1cc2c(cc1Cl)NC(C(Cl)Cl)NS2(=O)=O (centres undefined)
inactive: Potency [1] | Potency [2] | Potency [3] | Potency [4] | Potency [5] | Potency [6] | Potency [7] | outcome [8] | Potency [9] | outcome [10] | Potency [11] | Potency [12] | Potency [18] | Potency [14] | Potency [16] | outcome [17]

C=C(C)C(=O)OCCCCCCOC(=O)C(=C)C
inactive: Potency [1] | Potency [2] | Potency [3] | Potency [4] | Potency [5] | Potency [6] | Potency [7] | Potency [9] | outcome [10] | Potency [11] | Potency [12] | outcome [13] | Potency [18] | Potency [16] | outcome [17]

C[Si]1(C)N[Si](C)(C)N[Si](C)(C)N1
inactive: Potency [1] | Potency [2] | Potency [3] | Potency [4] | Potency [5] | Potency [6] | Potency [7] | Potency [9] | outcome [10] | Potency [11] | Potency [12] | outcome [13] | Potency [18] | Potency [16] | outcome [17]

CCN(Cc1cccc(S(=O)(=O)O)c1)c1ccccc1
inactive: Potency [1] | Potency [2] | Potency [3] | Potency [4] | Potency [5] | Potency [6] | Potency [7] | Potency [9] | outcome [10] | Potency [11] | Potency [12] | outcome [13] | Potency [18] | Potency [14] | Potency [16] | outcome [17]

CNCc1ccccc1
inactive: Potency [1] | Potency [2] | Potency [3] | Potency [4] | Potency [5] | Potency [6] | Potency [7] | outcome [8] | Potency [9] | outcome [10] | Potency [11] | Potency [12] | outcome [13] | Potency [16] | outcome [17]

Cc1ccccc1C
inactive: Potency [1] | Potency [2] | Potency [3] | Potency [4] | Potency [5] | Potency [6] | Potency [7] | Potency [9] | outcome [10] | Potency [11] | Potency [12] | outcome [13] | Potency [14] | outcome [15] | Potency [16] | outcome [17]

CCOc1ccc(NC(=O)OC(C)C)cc1OCC
inactive: Potency [1] | Potency [2] | Potency [3] | Potency [4] | Potency [5] | Potency [6] | Potency [7] | Potency [9] | outcome [10] | Potency [11] | Potency [12] | outcome [13] | Potency [18] | Potency [14] | Potency [16]

CC(C)C(=O)Nc1cccc(C(F)(F)F)c1
inactive: Potency [1] | Potency [2] | Potency [3] | Potency [4] | Potency [5] | Potency [6] | Potency [7] | Potency [9] | outcome [10] | Potency [11] | Potency [12] | outcome [13] | Potency [18] | Potency [14] | outcome [15] | Potency [16] | outcome [17]

CC(C)(CO)[C@@H](O)C(=O)NCCCO
inactive: Potency [1] | Potency [2] | Potency [3] | Potency [4] | Potency [5] | Potency [6] | Potency [7] | outcome [8] | Potency [9] | outcome [10] | Potency [12] | outcome [13] | Potency [14] | outcome [15] | Potency [16] | outcome [17]

CC(=O)OC(C)(C)Cc1ccccc1
inactive: Potency [1] | Potency [2] | Potency [3] | Potency [4] | Potency [5] | Potency [6] | Potency [7] | Potency [9] | outcome [10] | Potency [11] | Potency [12] | outcome [13] | Potency [16] | outcome [17]
